Many of the other results were omitted from the sample, so hits are more common in it than they were.
Methyltransferases = Primary Screen for Target Class Profiling of Small Molecule Inhibitors of Methyltransferases; purified enzyme, MTase-Glo SAH luminescence; stronger effect = lower value; calls only at 40 µM; 25,000 tested, 3.9% active; AID 1745853, 2022; call rule not given here
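Each enzyme was assayed with SAM and its substrate. SAH formation detected by MTase-Glo luminescence; single-point 40 uM screen[…].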
* = called active by the depositor; i = inactive; + = active, no number. % is set by controls: 0 for no effect and ±100 for the full control effect.

SMILES	Methyltransferases
N#Cc1ccc(COC[C@H]2O[C@@H](n3c(NCc4ccc(Cl)c(Cl)c4)nc4c(N)ncnc43)[C@H](O)[C@@H]2O)cc1	+
CNCCN(C)Cc1cn[nH]c1-c1ccc(OC2CC(OCCC3CCOCC3)C2)cc1 (stereo not drawn)	+
O=C1C=CC(O)(/C=C/C(=O)OC[C@H]2O[C@@H](Oc3ccc(O)cc3)[C@H](O)[C@@H](O)[C@@H]2O)C=C1	i
COc1ccc(OC)c(NC(=O)Cc2cccn2-c2ccc(Cl)cc2)c1	i
CC(C)CNC(=O)c1ccc2c(=O)n(C)c3nn(Cc4cccc(F)c4)c(=O)n3c2c1	i
COc1ccc(CCN2C(=O)c3cc4oc(C)cc4n3CC2(C)C(=O)NC2CCCCC2)cc1OC (stereo not drawn)	+
CC1(C)CC[C@]2(C(=O)O[C@@H]3O[C@H](CO)[C@@H](O)[C@H](O)[C@H]3O)CC[C@]3(C)C(=CCC4[C@@]5(C)CC[C@H](O[C@@H]6O[C@H](C(=O)O)[C@H](O)[C@H](O)[C@H]6O)C(C)(C)C5CC[C@]43C)[C@@H]2C1 (stereo partly drawn)	+
CC(=O)NC1CCN(C(=O)c2coc(COc3cccc(C(F)(F)F)c3)n2)C1 (stereo not drawn)	i
COC(=O)/C=C/c1ccc(O[C@@H]2O[C@H](CO)[C@@H](O)[C@H](O)[C@H]2O)cc1	i
CCOC(=O)c1cc2n(n1)CC(C)(C(=O)NCc1ccc(F)cc1)N(c1cc(C)cc(C)c1)C2=O (stereo not drawn)	i
O=C(Cn1c(=O)oc2cc(S(=O)(=O)N3CCCC3)ccc21)Nc1ccc(F)c(Cl)c1	i
COc1ccccc1CNC(=O)C1(C)Cn2nc(-c3ccccc3)cc2C(=O)N1c1ccccc1C (stereo not drawn)	i
COCC(=O)N1CC(F)(F)C[C@H]1c1nc(-c2cccnc2)no1	i
CC(=O)Nc1sc2c(c1-c1nc3ccccc3s1)CNC2	i
O=C1NC(=O)c2c1c(-c1ccccc1)cc1[nH]c3ccc(O)cc3c21	+
CNC(=O)[C@@H]1C[C@H](n2cc(CNS(=O)(=O)c3cc(C)ccc3F)nn2)CN1	i
CCCn1c(=O)c2ccc(C(=O)NC3CCCC3)cc2n2c(=O)n(Cc3ccccc3C)nc12	i
CCC(C)NC(=O)c1ccc2c(=O)n(C)c3nnc(SCc4cccc(C)c4)n3c2c1 (stereo not drawn)	i
CCCCOc1ccc(C(=O)Nc2ccc(F)cc2F)cc1	i
NCC(O)(CS(=O)(=O)O)c1ccc(Cl)cc1 (stereo not drawn)	i
CCOCCCN1C(=O)c2cc3occc3n2CC1(C)C(=O)NC1CCCCC1 (stereo not drawn)	i
COC(=O)C1=CO[C@@H](O[C@@H]2O[C@H](CO)[C@@H](O)[C@H](O)[C@H]2O)[C@@H]2[C@@H](CO)[C@@H](O)C(O)[C@H]12 (stereo partly drawn)	i
COC1CCC12CCN(Cc1ccc(F)c(F)c1)CC2 (stereo not drawn)	i
C/C=C/c1cc(OC)c2c(c1)[C@@H](C)[C@@H](c1ccc(O)c(OC)c1)O2	+
COc1ccc(-c2cc(C(=O)NCCc3ccc(OC)c(OC)c3)c3c(-c4ccc(OC)cc4)[nH]nc3n2)cc1	i
SMILES	Methyltransferases
COc1ccc(Cn2cc(C(C(=O)O)N(C)Cc3cccnc3)cn2)cc1 (stereo not drawn)	i
CCOc1ccc(CNC(=O)Cn2ccc3cc(S(=O)(=O)N4CCC(C)CC4)ccc32)cc1	i
COCCCNc1nc2c(S(=O)(=O)c3c(C)cc(C)cc3C)nnn2c2ccccc12	i
C=C1C(=O)O[C@@H]2[C@H]3C(C)=CC(=O)C3=C(C)CC[C@@H]12	i
CCc1ccc(CNC(=O)c2cc3n(n2)CC(C)(C(=O)NC2CCCCC2)N(C)C3=O)cc1 (stereo not drawn)	i
CC(C)n1c(=O)c2ccc(C(=O)NC3CCCCC3)cc2n2c(=O)n(Cc3cccc(F)c3)nc12	i
C[C@@H](NC(=O)C1=C[C@@H](NC(=O)Nc2ccccc2Br)[C@@H](O)[C@H](O)C1)C(N)=O	i
COC(=O)C1=CO[C@@H](O[C@@H]2O[C@H](COC(=O)/C=C/c3cc(OC)c(O)c(OC)c3)[C@@H](O)[C@H](O)[C@H]2O)[C@@H]2C(CO)=CC[C@H]12	+
OC[C@@H]1CNC[C@H]1C1CCN(C2CNC2)CC1	i
O=C(/C=C/c1ccc(O)cc1)N[C@@H](Cc1ccc(O)cc1)C(=O)O	i
Cn1c(=O)c2ccc(C(=O)NC3CCCC3)cc2n2c(=O)n(CC(=O)NCc3ccccc3Cl)nc12	i
O=C(NCCCc1ccccc1)c1cccc(-c2cc(O)c3ncccc3c2)c1	+
Cc1ccc(NC(=O)N2CCC(n3c(C)cnc3-c3cccnc3)C2)cc1C (stereo not drawn)	i
COc1ccc(OC)c2c1cc1n2CC(C)(C(=O)NC2CCCC2)N(Cc2ccccc2)C1=O (stereo not drawn)	i
C=CC1C(O[C@@H]2O[C@H](CO)[C@@H](O)[C@H](O)[C@H]2O)OC=C(C(=O)OC)C1Cc1nccc2c1[nH]c1ccccc12 (stereo partly drawn)	i
CN(Cc1ccccc1)C(=O)CN(C)S(=O)(=O)c1ccc2[nH]c3c(c2c1)CCCC3	i
COc1ccc(CNC(=O)O[C@H]2COCCN(c3nc4ccccc4o3)C2)cc1	i
COC(=O)C1=COC(OC2OC(CO)C(O)C(O)C2O)C2C(COC(=O)/C=C/c3ccc(O)c(O)c3)C(O)C(O)C12 (stereo not drawn)	i

Screening results from PubChem BioAssay.
